In PubChem BioAssay (NCATS) one finds Potency, activity change, negative = inhibition and outcome data, which are given here for five compounds.

Assay [1] concerns Zika virus NS2B-NS3 protease. Briefly: Primary screen GU AMC qHTS for Zika virus inhibitors (AID 1347154).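 Note: 0% = no-inhibitor control and -100% = no-enzyme control; nearly all actives have a fitted effect of over 70% in size.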 In a few lines: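 Unlinked Zika NS2B hydrophilic domain–NS3 protease complex at 25 nM in 10 mM Tris-HCl pH 8.0, 0.01% Tween 20, with an AMC peptide substrate. Fluorescence change (340/450 nm) over 15 min at room temperature, normalized to controls, fitted to 4-parameter Hill.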

For the next assay, the target named is Furin (Homo sapiens) (UniProt P09958). Briefly: Furin counterscreen qHTS for Zika virus inhibitors (AID 1347149).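 For activity change, negative = inhibition: purified recombinant full-length human furin enzyme at 5 nM; fluorescence gain from furin cutting a BOC-RVRR-AMC peptide substrate over 15 min; top concentration of the series differs between compounds; plate controls were no-inhibitor control for no effect and no-enzyme control for full effect.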 Note: nearly all actives have a fitted effect of over 70% in size. Note: potency is the fitted concentration of half-maximal effect. An outline of the steps:
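Counterscreen measures cleavage of 2 microM BOC-RVRR-AMC, below its ~15 microM Km, by 5 nM full-length human furin at pH 7.0 after a 15-min compound preincubation. Inhibition derives from the 15-min fluorescence increase at 37C.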

The test system of assay [2] is Zika virus NS2B-NS3 protease (linked construct). Kind of assay: Confirmatory screen NINDS AMC qHTS for Zika virus inhibitors (AID 1347152). Note: potency is the fitted concentration of half-maximal effect; nearly all actives have a fitted effect of over 70% in size. In a few lines:
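Linked NS2B-NS3 1 nM, Tris pH 8.0/0.01% Tween 20; cpd 15 min RT dark; + Nle-KRR-AMC 10 µM (Km 18.3 µM); read 0 and 15 min, 340/450 nm; %inh vs controls, 4-param Hill.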
For orientation: In qHTS, concentration-response curves come from the screen itself.

For assay [3], the system named is Zika virus NS2B-NS3 protease (unlinked complex). Kind of assay: Confirmatory screen GU AMC qHTS for Zika virus inhibitors (AID 1347153).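 Note: enzyme at 25 nM with substrate at 10 µM below its Km of 18.3 µM; potency is the fitted concentration of half-maximal effect; nearly all actives have a fitted effect of over 70% in size.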 In a few lines: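 Noncovalent NS2B hydrophilic domain/NS3 protease complex (25 nM) in 10 mM Tris-HCl pH 8.0, 0.01% Tween 20 was preincubated 15 min at room temperature with compounds. Then 10 µM AMC substrate (Km 18.3 µM) was added; fluorescence was read over 15 min and fitted to a 4-parameter Hill equation.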

A short description of assay [4]: Confirmatory screen NINDS Rhodamine qHTS for Zika virus inhibitors (AID 1347161). Note: potency is the fitted concentration of half-maximal effect; nearly all actives have a fitted effect of over 60% in size. In a few lines: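 Each compound, titrated, sat 15 min with 25 nM linked protease before 1.5 microM Rhodamine110 substrate went in. Fluorescence gain over the next 15 min, in pH 8.0 Tris with Tween 20, gave Hill-fitted curves.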
For assay [5], the system named is Zika virus NS2B-NS3 protease (linked construct). Kind of assay: 384 well plate NINDS Rhodamine confirmatory qHTS for Zika virus inhibitors (AID 1347164).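 Note: fluorescence from protease cleavage of Ac-LKRR-rhodamine 110 substrate; potency is the fitted concentration of half-maximal effect; nearly all actives have a fitted effect of over 65% in size.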 An outline of the steps: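 Fluorescence read at ex 485 nm/em 538 nm, 25 min after adding 10 microM Ac-LKRR-Rd substrate at room temperature in the dark; signal normalized to no-enzyme and no-inhibitor controls. Enzyme final 5, 30 or 60 nM; compounds, ~15 min preincubation.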

Assay [6] in a line: HepG2 cells viability qHTS for Zika virus inhibitors (AID 1347168). Note: potency is the fitted concentration of half-maximal effect. In a few lines: (§1)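 qHTS titration; 24-48 h compound exposure, 37 degrees C/5% CO2; DMEM, 4% FBS; CellTiter Glo ATP luminescence.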
Assay [7] is described as follows: Primary qHTS for small molecule stabilizers of the endoplasmic reticulum resident proteome: Secreted ER Calcium Modulated Protein (SERCaMP) assay (AID 1508630). Note: % is set by controls: 0 for no effect and ±100 for the full control effect. An outline of the steps: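 The SH-SY5Y reporter protocol was run at 3 concentrations up to 38.3 uM (primary) or 11 concentrations (follow-up): 16 h compound, 100 nM thapsigargin for 4 h, then extracellular luciferase luminescence.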

Assay [8] deals with Cytochrome P450 3A4 (Homo sapiens) (UniProt P08684). Kind of assay: qHTS Assay for Inhibitors and Substrates of Cytochrome P450 3A4 (AID 884). Note: potency is the fitted concentration of half-maximal effect; nearly all actives have a fitted effect of over 50% in size. An outline of the steps:
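Luminescent readout of luciferin produced by CYP3A4 (20 nM) dealkylation of Luciferin-PPXE, 25 uM (its KM). NADPH-driven reaction ran 60 min at RT after 10 min compound preincubation; data scaled to 57 uM ketoconazole as 100% inhibition.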

Assay [9] has the same target. Kind of assay: qHTS Assay for Activators of Cytochrome P450 3A4 (AID 885). Note: nearly all actives have a fitted effect of over 65% in size. An outline of the steps: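 CYP3A4 activity: Luciferin-PPXE O-dealkylation, 25uM substrate, 200mM KPO4, RT throughout. Read-out is luciferase luminescence; higher values reflect activation.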
Assay [10] can be described thus: Confirmation and Secondary Assay for Modulators of Hemoglobin Beta Chain Splicing at IVS2 705 locus (AID 930).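 Note: HeLa cells stably expressing the EGFP-705 splicing reporter; series mostly up to about 46 µM; % of control where 0% means no effect.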 In a few lines:
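Restored EGFP fluorescence after 2-day compound exposure reports splicing correction in IVS2-705 EGFP reporter HeLa cells; positive control was 500 nM splice-blocking PNA oligo. Signal measured as well total peak GFP intensity (488 nm excitation).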

The target of assay [11] is Ubiquitin carboxyl-terminal hydrolase 1 (Homo sapiens) (UniProt O94782). Kind of assay: Inhibitors of USP1/UAF1: Pilot qHTS (AID 504865). Note: potency is the fitted concentration of half-maximal effect; nearly all actives have a fitted effect of over 35% in size. In a few lines:
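1nM USP1/UAF1 + cpd, 15 min RT; start w/ Ub-Rho 150nM final; kinetic FL 480/540 nm, 6 reads q60 s. Buffer 50mM HEPES pH 7.8, 0.5mM EDTA, 1mM TCEP, 0.01% Tween-20, 0.1 mg/ml BSA.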

The test system of assay [12] is Zika virus NS2B-NS3 protease (linked). Briefly: 384 well plate NINDS AMC confirmatory qHTS for Zika virus inhibitors (AID 1347163). Note: potency is the fitted concentration of half-maximal effect; nearly all actives have a fitted effect of over 50% in size. To be noted: Recombinant NS2B-NS3 protease, Ac-VKTGKR-AMC fluorescence. In a few lines:
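Enzyme (5, 30 or 60 nM final) first met test compounds for ~15 min. The AMC-tagged peptide Ac-VKTGKR-AMC followed at 30 microM. Fluorescence was then recorded at 25 min and scaled against no-enzyme and no-inhibitor wells.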

Assay [13] in a line: Vero cells viability qHTS for Zika virus inhibitors (AID 1347167). Note: % is set by controls: 0 for no effect and ±100 for the full control effect. An outline of the steps: as §1
Assay [14] can be described thus: Tertiary RLuc qRT-PCR qHTS assay for Zika virus inhibitors (AID 1347169). Note: potency is the fitted concentration of half-maximal effect; nearly all actives have a fitted effect of over 55% in size. In a few lines:
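Luminescence read-out: live-cell Renilla luciferase substrate applied to infected Vero cells, signal measured after 1-1.5 hrs. Cells had received compound before ZIKV-RLuc (Cambodian strain, MOI 1-2) infection and were incubated 48-72 hrs at 37 degrees C.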
On the technique in general: Quantitative PCR measures a nucleic acid by following its amplification.

Assay [15] addresses Rap guanine nucleotide exchange factor 3 (Homo sapiens) (UniProt O95398). Kind of assay: Confirmatory qHTS for antagonist of cAMP-regulated guanine nucleotide exchange factor 3 (EPAC1) (AID 1645880). Note: potency is the fitted concentration of half-maximal effect; nearly all actives have a fitted effect of over 55% in size. In a few lines:
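Released BODIPY-GDP fluoresces less than Rap1-bound BODIPY-GDP; the signal is followed at 480/540 nm at 5-min intervals over 30 min, after 5 min at room temperature. Reactions contain 100 nM EPAC1, 250 nM RAP1B-BODIPY-GDP and 50 uM GDP; results are normalized to ATA and DMSO.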

Assay [16] has the same target. Briefly: Confirmatory qHTS for agonist of cAMP-regulated guanine nucleotide exchange factor 3 (EPAC1) (AID 1645881).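 Note: EPAC1 catalysed release of BODIPY-GDP from Rap1B seen as fluorescence loss; 100% = effect of cAMP agonist control; nearly all actives have a fitted effect of over 75% in size.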
For assay [17], the target named is Rap guanine nucleotide exchange factor 4 (Homo sapiens) (UniProt Q8WZA2). Kind of assay: Confirmatory qHTS for agonist of cAMP-regulated guanine nucleotide exchange factor 4 (EPAC2) (AID 1645884).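 Note: nucleotide exchange releases bodipy-GDP from Rap1 and this lowers its fluorescence; % is set by controls: 0 for no effect and ±100 for the full control effect; nearly all actives have a fitted effect of over 65% in size.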
The target is the same in assay [18]. Kind of assay: Confirmatory qHTS for antagonist of cAMP-regulated guanine nucleotide exchange factor 4 (EPAC2) (AID 1645885). Note: % is set by controls: 0 for no effect and ±100 for the full control effect; nearly all actives have a fitted effect of over 25% in size.

SMILES strings stand for the structures. Unmarked numbers belong to inactive results. Results filed as inconclusive are left out. Active and inactive are the calls of the source. Calls come from the whole dose curve; as a rule, active = well fitted curve in the direction sought with a large enough effect; inconclusive = small, poorly fitted or top-dose-only effect, or another doubt; inactive = no such curve, though single readings can be large; an effect the other way counts as inactive or inconclusive.

Rap guanine nucleotide exchange factor 4 (Homo sapiens), sequence (Q8WZA2 whole entry, looked up): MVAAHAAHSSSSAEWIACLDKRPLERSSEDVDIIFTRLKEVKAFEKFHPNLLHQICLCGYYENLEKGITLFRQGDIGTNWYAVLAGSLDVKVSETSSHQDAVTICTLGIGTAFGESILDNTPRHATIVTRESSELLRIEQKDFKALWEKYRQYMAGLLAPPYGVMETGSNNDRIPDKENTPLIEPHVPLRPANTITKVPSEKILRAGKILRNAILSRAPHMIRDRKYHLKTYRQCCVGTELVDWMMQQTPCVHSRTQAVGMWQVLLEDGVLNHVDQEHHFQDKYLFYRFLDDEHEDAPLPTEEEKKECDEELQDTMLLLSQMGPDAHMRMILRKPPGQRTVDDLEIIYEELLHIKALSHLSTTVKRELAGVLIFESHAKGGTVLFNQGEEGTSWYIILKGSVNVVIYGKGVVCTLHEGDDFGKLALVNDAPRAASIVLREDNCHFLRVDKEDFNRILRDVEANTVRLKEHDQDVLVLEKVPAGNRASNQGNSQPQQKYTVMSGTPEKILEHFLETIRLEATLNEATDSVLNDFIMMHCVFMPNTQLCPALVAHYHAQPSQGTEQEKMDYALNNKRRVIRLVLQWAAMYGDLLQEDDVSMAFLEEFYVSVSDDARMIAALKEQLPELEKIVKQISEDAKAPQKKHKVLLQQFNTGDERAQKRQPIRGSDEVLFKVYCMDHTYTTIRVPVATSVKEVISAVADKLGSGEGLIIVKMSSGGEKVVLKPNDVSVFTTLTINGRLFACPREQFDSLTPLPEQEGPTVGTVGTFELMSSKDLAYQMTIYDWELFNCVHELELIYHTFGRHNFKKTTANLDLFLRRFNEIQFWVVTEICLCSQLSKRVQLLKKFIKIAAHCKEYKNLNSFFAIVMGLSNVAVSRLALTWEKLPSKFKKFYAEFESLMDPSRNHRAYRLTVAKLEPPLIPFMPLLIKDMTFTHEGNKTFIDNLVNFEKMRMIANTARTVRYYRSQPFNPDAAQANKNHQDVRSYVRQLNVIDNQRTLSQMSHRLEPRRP
Furin (Homo sapiens), sequence (P09958 whole entry, looked up): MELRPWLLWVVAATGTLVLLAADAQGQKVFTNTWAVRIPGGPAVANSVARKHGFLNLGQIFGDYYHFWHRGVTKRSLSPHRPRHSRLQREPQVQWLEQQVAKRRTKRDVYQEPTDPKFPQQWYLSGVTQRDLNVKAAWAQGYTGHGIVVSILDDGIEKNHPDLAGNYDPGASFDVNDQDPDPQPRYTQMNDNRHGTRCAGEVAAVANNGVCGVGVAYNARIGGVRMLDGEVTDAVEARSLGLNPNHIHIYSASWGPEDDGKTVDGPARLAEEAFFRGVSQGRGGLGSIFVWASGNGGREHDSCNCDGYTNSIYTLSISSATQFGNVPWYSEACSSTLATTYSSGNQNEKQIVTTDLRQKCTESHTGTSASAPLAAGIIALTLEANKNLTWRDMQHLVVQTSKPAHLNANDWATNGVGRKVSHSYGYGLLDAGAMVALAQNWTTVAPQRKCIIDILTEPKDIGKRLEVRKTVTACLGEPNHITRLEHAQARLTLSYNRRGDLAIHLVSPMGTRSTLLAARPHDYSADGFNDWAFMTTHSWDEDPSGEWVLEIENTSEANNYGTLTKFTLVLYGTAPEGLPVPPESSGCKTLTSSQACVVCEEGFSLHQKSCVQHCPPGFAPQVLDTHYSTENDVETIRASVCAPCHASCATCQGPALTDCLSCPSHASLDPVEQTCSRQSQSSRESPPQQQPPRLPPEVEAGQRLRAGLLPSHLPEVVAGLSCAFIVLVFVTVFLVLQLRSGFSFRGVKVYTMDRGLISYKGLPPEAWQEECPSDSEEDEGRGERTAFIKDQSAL
Rap guanine nucleotide exchange factor 3 (Homo sapiens), sequence (O95398 whole entry, looked up): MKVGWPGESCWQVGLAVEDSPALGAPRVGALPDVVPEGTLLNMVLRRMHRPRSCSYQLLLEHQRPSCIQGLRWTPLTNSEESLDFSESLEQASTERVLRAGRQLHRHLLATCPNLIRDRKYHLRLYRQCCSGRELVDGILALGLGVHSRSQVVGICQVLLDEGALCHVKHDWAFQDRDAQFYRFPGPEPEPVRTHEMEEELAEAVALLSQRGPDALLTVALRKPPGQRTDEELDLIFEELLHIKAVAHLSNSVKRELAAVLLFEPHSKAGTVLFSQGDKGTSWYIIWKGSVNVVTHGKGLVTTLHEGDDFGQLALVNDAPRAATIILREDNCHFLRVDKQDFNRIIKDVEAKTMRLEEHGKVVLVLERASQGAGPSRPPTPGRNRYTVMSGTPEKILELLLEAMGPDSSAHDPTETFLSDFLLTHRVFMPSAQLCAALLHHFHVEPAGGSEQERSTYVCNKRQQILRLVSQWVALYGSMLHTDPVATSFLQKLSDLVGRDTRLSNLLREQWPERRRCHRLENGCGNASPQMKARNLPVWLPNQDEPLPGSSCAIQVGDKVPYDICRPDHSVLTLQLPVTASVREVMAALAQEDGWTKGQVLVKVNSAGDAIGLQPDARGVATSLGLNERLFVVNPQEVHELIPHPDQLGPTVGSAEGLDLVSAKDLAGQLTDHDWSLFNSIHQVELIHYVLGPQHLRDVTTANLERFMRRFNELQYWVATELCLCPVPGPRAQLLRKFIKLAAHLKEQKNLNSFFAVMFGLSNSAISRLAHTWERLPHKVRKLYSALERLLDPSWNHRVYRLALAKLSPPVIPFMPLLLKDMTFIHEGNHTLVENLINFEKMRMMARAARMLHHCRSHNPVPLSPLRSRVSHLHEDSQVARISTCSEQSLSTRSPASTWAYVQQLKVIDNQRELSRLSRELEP
Cytochrome P450 3A4 (Homo sapiens), sequence (P08684 whole entry, looked up): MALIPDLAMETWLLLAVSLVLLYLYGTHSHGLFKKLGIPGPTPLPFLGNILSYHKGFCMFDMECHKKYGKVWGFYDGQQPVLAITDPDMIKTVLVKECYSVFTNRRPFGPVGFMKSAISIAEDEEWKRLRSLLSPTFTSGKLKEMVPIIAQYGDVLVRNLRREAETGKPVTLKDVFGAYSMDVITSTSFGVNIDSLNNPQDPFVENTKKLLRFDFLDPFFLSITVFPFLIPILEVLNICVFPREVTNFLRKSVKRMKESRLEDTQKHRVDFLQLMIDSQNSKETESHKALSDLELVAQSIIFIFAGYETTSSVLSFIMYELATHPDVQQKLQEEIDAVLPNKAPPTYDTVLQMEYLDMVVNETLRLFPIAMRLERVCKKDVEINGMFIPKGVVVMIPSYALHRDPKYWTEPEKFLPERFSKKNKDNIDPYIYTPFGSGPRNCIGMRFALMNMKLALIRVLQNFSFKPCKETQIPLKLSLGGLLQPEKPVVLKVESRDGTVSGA
Ubiquitin carboxyl-terminal hydrolase 1 (Homo sapiens), sequence (O94782 whole entry, looked up): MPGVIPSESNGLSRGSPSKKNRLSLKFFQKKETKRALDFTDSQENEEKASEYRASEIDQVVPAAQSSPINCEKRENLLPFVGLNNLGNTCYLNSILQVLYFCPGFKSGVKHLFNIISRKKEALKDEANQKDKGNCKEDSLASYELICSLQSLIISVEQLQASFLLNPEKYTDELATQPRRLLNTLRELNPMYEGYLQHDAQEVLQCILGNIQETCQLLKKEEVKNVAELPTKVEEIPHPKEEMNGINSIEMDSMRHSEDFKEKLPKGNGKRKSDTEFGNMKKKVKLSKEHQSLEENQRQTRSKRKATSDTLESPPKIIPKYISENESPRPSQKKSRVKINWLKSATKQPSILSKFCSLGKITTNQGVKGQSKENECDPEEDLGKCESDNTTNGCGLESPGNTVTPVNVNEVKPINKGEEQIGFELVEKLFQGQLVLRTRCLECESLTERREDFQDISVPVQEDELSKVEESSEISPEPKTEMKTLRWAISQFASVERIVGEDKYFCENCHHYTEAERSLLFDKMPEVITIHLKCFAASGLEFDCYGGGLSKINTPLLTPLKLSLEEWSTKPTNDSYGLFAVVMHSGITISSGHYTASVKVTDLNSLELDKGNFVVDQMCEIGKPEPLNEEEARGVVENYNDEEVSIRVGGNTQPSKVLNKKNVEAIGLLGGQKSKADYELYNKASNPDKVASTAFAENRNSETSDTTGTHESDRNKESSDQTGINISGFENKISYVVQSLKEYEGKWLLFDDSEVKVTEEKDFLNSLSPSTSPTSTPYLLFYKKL

For `Oc1ccc2c3c1O[C@H]1c4oc5ccccc5c4C[C@@]4(O)C(C2)N(CC2CC2)CC[C@]314`, in assay [1], the Potency entry was “inactive”.

With `CCCCC/C=C\C/C=C\CCCCCCCC(=O)NCCO`, the activity change, negative = inhibition in assay [1] is 7.86% [at 6.83 µM].

Turning to `CCCCC/C=C\C/C=C\C/C=C\C/C=C\CCCCCC(=O)NCCO`, the activity change, negative = inhibition in assay [1] was 3.5% [at 6.83 µM].

As for `CNc1ccc2oc(C[C@@H]3OC4(CC[C@@H]3C)O[C@H]([C@@H](C)C(=O)c3ccc[nH]3)[C@H](C)C[C@H]4C)nc2c1C(=O)O` (stereo partly specified), the Potency in the assay with Furin (Homo sapiens) was 21.5 µM (active); in assay [2], 19.2 µM (active); in assay [3], 24.1 µM (active); in assay [4], 9.87 µM (active); in [5] it was 44.7 µM (active); in [6] it was 26.2 µM (active). Also, the Potency result in assay [7] is “inactive”.

`CC(C)=CCCC1(C)C=Cc2c(O)c3c(c(CC=C(C)C)c2O1)OC12C(=CC4CC1C(C)(C)OC2(C/C=C(/C)C(=O)O)C4O)C3=O` (stereo unspecified): the Potency in [8] is 20 µM (active); in assay [11], 35.5 µM (active); in assay [3], 17.1 µM (active); in assay [4], 2.78 µM (active); in [12], 126 µM (active); in assay [6], 18.6 µM (active). The Potency in assay [14] was 5.87 µM (active); in assay [15] it was 28 µM (active). Besides, the Potency result (in assay [9]; with Furin (Homo sapiens); in assay [13]; in assay [7]; in assay [18]) was “inactive” throughout. Further, the compound was classed as inactive in [10], in assay [16] and in [17].
